Results from PubChem BioAssay (Tox21).
Records with an inconclusive call do not appear. Calls of active or inactive are those of the source. Unless noted, calls come from the whole dose curve; as a rule, active = well fitted curve in the direction sought with a large enough effect in the repeat runs; inconclusive = weak or mixed curves; inactive = no such curve, though single readings can be large; an effect the other way counts as inactive or inconclusive.

Experiments:
[1] = qHTS assay to identify small molecule agonists of the peroxisome proliferator-activated receptor delta (PPARd) signaling pathway - cell viability counter screen (AID 743211); note: nearly all actives have a fitted effect of over 55% in size
Method in brief: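 Viability was measured as CellTiter-Glo luminescence (30 min, room temperature) in the same wells as the beta-lactamase readout. GeneBLAzer PPARd UAS-bla HEK293H cells received compound after 5 h plating and were incubated 17 h at 37 C.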

[2] = target: Peroxisome proliferator-activated receptor delta (Homo sapiens) (UniProt Q03181); assay: qHTS assay to identify small molecule agonists of the peroxisome proliferator-activated receptor delta (PPARd) signaling pathway (AID 743212; calls by dose curve)
Peroxisome proliferator-activated receptor delta (Homo sapiens), sequence (Q03181 whole entry, looked up): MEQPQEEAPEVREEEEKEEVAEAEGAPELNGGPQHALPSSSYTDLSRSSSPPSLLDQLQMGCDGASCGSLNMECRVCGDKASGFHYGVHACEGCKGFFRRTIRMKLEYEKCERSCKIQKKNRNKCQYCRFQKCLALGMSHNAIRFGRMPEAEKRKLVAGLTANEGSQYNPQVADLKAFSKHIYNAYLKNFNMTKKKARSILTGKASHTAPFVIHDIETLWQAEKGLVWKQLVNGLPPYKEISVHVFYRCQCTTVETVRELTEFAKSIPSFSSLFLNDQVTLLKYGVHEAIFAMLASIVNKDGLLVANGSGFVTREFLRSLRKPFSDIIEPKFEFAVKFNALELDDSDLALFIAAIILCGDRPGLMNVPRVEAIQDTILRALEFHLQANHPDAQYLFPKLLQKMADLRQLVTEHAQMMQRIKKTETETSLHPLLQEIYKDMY
Method in brief: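 A PPARd-bla HEK293H line with beta-lactamase under an Upstream Activator Sequence is treated with compounds at 37 C. Substrate loading for 2 h at room temperature precedes the fluorescence measurement.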

[3] = qHTS assay to identify small molecule antagonists of the peroxisome proliferator-activated receptor delta (PPARd) signaling pathway - cell viability counter screen (AID 743213); note: nearly all actives have a fitted effect of over 50% in size
Method in brief: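 Cytotoxicity counter screen: CellTiter-Glo luminescence read 30 min after addition, in the same wells as the reporter assay. There, PPARd UAS-bla HEK293H cells (3000/well) were treated 17 h at 37 C with compound and 300 nM L165041.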

[4] = target: Peroxisome proliferator-activated receptor delta (Homo sapiens) (UniProt Q03181); assay: qHTS assay to identify small molecule antagonists of the peroxisome proliferator-activated receptor delta (PPARd) signaling pathway (AID 743215; active = well fitted inhibition curve with a large enough effect in the signal ratio in the repeat runs, not every such curve was filed as active; the % refers to the signal ratio;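 note: cells stimulated with agonist L165041 at 300 nM final during compound exposure; series mostly up to about 62 µM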)
Method in brief: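 Read-out is beta-lactamase FRET fluorescence, measured 2 h after substrate addition at room temperature. Beforehand, UAS-bla HEK293H cells carrying the PPARd reporter were exposed to compounds with L165041 at 300 nM final for 17 h at 37 C.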

[5] = target: Bile acid receptor (Homo sapiens) (UniProt Q96RI1); assay: qHTS assay to identify small molecule antagonists of the farnesoid-X-receptor (FXR) signaling pathway (AID 743217; active = well fitted inhibition curve with a large enough effect in the signal ratio in the repeat runs, not every such curve was filed as active; the % refers to the signal ratio)
Bile acid receptor (Homo sapiens), sequence (Q96RI1 whole entry, looked up): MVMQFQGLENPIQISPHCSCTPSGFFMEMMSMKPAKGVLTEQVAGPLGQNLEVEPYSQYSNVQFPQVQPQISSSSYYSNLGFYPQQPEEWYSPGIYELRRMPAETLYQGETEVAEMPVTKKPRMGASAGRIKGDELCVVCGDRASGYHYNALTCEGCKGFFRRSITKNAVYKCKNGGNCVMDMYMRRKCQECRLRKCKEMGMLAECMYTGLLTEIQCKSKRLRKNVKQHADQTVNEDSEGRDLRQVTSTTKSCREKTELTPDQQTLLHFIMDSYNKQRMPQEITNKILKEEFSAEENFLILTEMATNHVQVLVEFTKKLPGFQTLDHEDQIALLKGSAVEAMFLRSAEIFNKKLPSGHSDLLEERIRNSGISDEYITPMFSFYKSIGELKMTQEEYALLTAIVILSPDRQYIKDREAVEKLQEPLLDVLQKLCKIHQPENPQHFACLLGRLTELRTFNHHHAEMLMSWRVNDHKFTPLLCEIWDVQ
Method in brief: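 HEK 293T FXR-UAS-bla, 5000 cells/well; compound + CDCA 50 uM final; 16 h, 37 °C; B/G FRET substrate 2 h RT; fluorescence.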

[6] = qHTS assay to identify small molecule agonists of the farnesoid-X-receptor (FXR) signaling pathway - cell viability counter screen (AID 743218); note: nearly all actives have a fitted effect of over 45% in size
Method in brief: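 HEK 293T FXR-bla cells; 5 h pre-incubation, 16 h compound exposure at 37 C; LiveBLAzer substrate 2 h RT, then CellTiter-Glo 30 min RT, luminescence.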

[7] = qHTS assay to identify small molecule agonists of the vitamin D receptor (VDR) signaling pathway - cell viability counter screen (AID 743224); note: series mostly up to about 63 µM; nearly all actives have a fitted effect of over 50% in size
Method in brief: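 Luminescence from CellTiter-Glo, read after 30 min at room temperature, reports viability of VDR-bla cells treated with compounds for 16 h at 37C in the wells used for the beta-lactamase FRET read.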

[8] = qHTS assay to identify small molecule antagonists of the vitamin D receptor (VDR) signaling pathway - cell viability counter screen (AID 743225); note: nearly all actives have a fitted effect of over 50% in size
Method in brief: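 Cytotoxicity counter screen read by CellTiter-Glo luminescence (30 min, room temperature) in the same wells as the VDR-bla antagonist readout. HEK 293T VDR-UAS-bla cells had 16 h at 37C with compound and 3 nM (final) 1-alpha,25-dihydroxyvitamin D3, then 2 h with FRET substrate.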

[9] = qHTS assay to identify small molecule agonists of the NFkB signaling pathway (AID 1159509; active = well fitted curve in the direction sought with a large enough effect in the signal ratio in the repeat runs, not every such curve was filed as active; the % refers to the signal ratio; note: series mostly up to about 61 µM)
Method in brief: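 NFkB-bla ME-180 cells carry a beta-lactamase reporter under an NF-kB response element. They were plated overnight, then exposed to compounds for 5 h at 37 C. Read-out is LiveBLAzer FRET after 1.5 hr at room temperature (405 nm excitation; 460/530 nm emission).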

[10] = qHTS assay to identify small molecule agonists of the NFkB signaling pathway - cell viability counter screen (AID 1159515; calls by dose curve; note: series mostly up to about 61 µM; nearly all actives have a fitted effect of over 55% in size)
Method in brief: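 Luminescence from CellTiter-Glo (30 min, room temperature) gives viability, measured in the same wells as the beta-lactamase reporter read. Cells were NFkB-bla ME-180, 2,000 per well, treated 5 hr with compounds.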

[11] = qHTS assay to identify small molecule agonists of the endoplasmic reticulum stress response signaling pathway (AID 1159516; active = well fitted activation curve with a large enough effect in the signal ratio in the repeat runs, not every such curve was filed as active; the % refers to the signal ratio)
Method in brief: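 Read-out is beta-lactamase cleavage of a FRET substrate (405 nm excitation; 460 and 530 nm emissions) in ESRE-bla HeLa cells after a 5 hr compound exposure at 37 C. Substrate incubation ran 2 hr at room temperature.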

[12] = qHTS assay to identify small molecule agonists of the endoplasmic reticulum stress response signaling pathway - cell viability counter screen (AID 1159517; calls by dose curve;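 note: HeLa cells carrying an ER stress response element beta-lactamase reporter; series mostly up to about 61 µM; nearly all actives have a fitted effect of over 50% in size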)
Method in brief: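 CellTiter-Glo was added to wells already read for beta-lactamase FRET, and luminescence was recorded 30 min later. Cells: ESRE-bla HeLa, 1,500 per well, compound exposure 5 hr at 37 C.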

[13] = qHTS assay to identify small molecule antagonists of the retinoid-related orphan receptor gamma (ROR-gamma) signaling pathway - cell viability counter screen (AID 1159520); note: nearly all actives have a fitted effect of over 50% in size
Method in brief: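 Tet-on ROR gamma CHO cells (1,000/well) were plated 4 hr, given compounds in DMSO for 2 hr at 37 C, then induced with 1 uM final doxycycline for 16 hr. Viability was read as ATP by CellTiter-Glo luminescence after 30 min.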

[14] = target: Nuclear receptor ROR-gamma (Homo sapiens) (UniProt P51449); assay: qHTS assay to identify small molecule antagonists of the retinoid-related orphan receptor gamma (ROR-gamma) signaling pathway (AID 1159521)
Method in brief: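 Antagonist read-out: drop in luminescence (ONE-Glo) from an RORE-LUC reporter in CHO cells with doxycycline-inducible ROR-gamma; 2 hr compound pretreatment, 1 uM doxycycline, 16 hr incubation at 37 C.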

[15] = qHTS assay to identify small molecule agonists of the AP-1 signaling pathway - cell viability counter screen (AID 1159525; calls by dose curve; note: nearly all actives have a fitted effect of over 55% in size)
Method in brief: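 ME-180 AP-1-bla, 2500 cells/well, Opti-MEM + 0.5% dialyzed FBS; overnight 37 °C; cpd 15-pt titration, 5 h 37 °C; CellTiter-Glo 30 min RT; luminescence read; normalised to TOAB and DMSO controls.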

[16] = qHTS assay to identify small molecule agonists of the AP-1 signaling pathway (AID 1159526; calls by dose curve)
[17] = target: Vitamin D3 receptor (Homo sapiens) (UniProt P11473); assay: qHTS assay to identify small molecule agonists of the vitamin D receptor (VDR) signaling pathway (AID 743222; calls by dose curve)
Vitamin D3 receptor (Homo sapiens), sequence (P11473 whole entry, looked up): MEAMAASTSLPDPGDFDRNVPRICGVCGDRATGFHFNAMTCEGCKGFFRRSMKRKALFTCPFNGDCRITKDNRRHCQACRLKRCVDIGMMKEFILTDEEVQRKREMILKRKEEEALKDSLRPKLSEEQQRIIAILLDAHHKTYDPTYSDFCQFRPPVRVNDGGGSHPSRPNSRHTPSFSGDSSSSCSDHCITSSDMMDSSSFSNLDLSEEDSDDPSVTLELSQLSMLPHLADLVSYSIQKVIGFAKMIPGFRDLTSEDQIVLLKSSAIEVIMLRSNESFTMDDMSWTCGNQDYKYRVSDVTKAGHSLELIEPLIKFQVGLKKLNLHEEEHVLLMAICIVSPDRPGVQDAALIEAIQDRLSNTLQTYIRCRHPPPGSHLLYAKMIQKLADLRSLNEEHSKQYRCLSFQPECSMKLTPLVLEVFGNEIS
Method in brief: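 VDR-bla cells, 2,000/well; 4 h preincubation 37C; cpd (DMSO) 16 h; LiveBLAzer B/G substrate 2 h RT; fluorescence intensity read.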

[18] = target: Vitamin D3 receptor (Homo sapiens) (UniProt P11473); assay: qHTS assay to identify small molecule antagonists of the vitamin D receptor (VDR) signaling pathway (AID 743223; active = well fitted inhibition curve with a large enough effect in the signal ratio in the repeat runs, not every such curve was filed as active; the % refers to the signal ratio)
Method in brief: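 Antagonist mode: compound added to VDR-bla cells alongside agonist 1alpha,25-dihydroxyvitamin D3 (3 nM final), incubation 16 h at 37C. Read-out is LiveBLAzer FRET fluorescence, 2 h at room temperature.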

[19] = qHTS assay to identify small molecule antagonists of the farnesoid-X-receptor (FXR) signaling pathway - cell viability counter screen (AID 743221; active = well fitted cell-killing curve with a large enough effect in the repeat runs, not every such curve was filed as active; note: nearly all actives have a fitted effect of over 50% in size)
Method in brief: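 Cytotoxicity counter screen run in the FXR-bla reporter wells: HEK 293T cells exposed to compound with 50 uM (final) chenodeoxycholic acid for 16 h, 37 C, then viability measured by CellTiter-Glo luminescence after 30 min, room temperature.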

[20] = target: Bile acid receptor (Homo sapiens) (UniProt Q96RI1); assay: qHTS assay to identify small molecule agonists of the farnesoid-X-receptor (FXR) signaling pathway (AID 743220; active = well fitted activation curve with a large enough effect in the signal ratio in the repeat runs, not every such curve was filed as active; the % refers to the signal ratio)
Method in brief: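 Beta-lactamase reporter under UAS control in GeneBLAzer FXR HEK 293T cells (5000/well) measured with LiveBLAzer FRET substrate after 2 h at room temperature. Compound exposure lasted 16 h at 37C.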

Measured: Potency

CNCc1ccccc1
not listed: [17] | [18] | [19] | [20]
inactive: all other assays above

CCCCCCCCCOCC1CO1 (configuration not stated)
not listed: [5] | [6] | [19] | [20]
inactive: all other assays above

CCCCCCCCOC(C)=O
not listed: [5] | [18] | [20]
inactive: all other assays above

CC(=O)OCCCc1ccccc1
not listed: [4] | [17] | [18]
inactive: all other assays above

CC(C)SCc1ccco1
not listed: [5] | [17] | [18] | [19] | [20]
inactive: all other assays above

C1=CCC(c2ccccc2)CC1 (configuration not stated)
not listed: [5] | [20]
inactive: all other assays above

CCCCCCCCC(=O)OCC
not listed: [5] | [20]
inactive: all other assays above

CCCCOC(=O)C(C)OC(=O)CCC (configuration not stated)
not listed: [5] | [18] | [20]
inactive: all other assays above

O=C(O)c1ccccc1C(=O)Nc1ccc(S(=O)(=O)Nc2nccs2)cc1
not listed: [5] | [6] | [20]
inactive: all other assays above

CCc1nccnc1C
not listed: [18]
inactive: all other assays above

Nc1cc(C(=O)O)ccc1Cl
not listed: [17]
inactive: all other assays above

C1CCN2C[C@@H]3C[C@@H](CN4CCCC[C@@H]34)[C@H]2C1
not listed: [5] | [20]
inactive: all other assays above

CCN(CCO)c1cccc(C)c1
not listed: [4] | [17] | [18]
inactive: all other assays above

SCCSCCS
not listed: [18]
inactive: all other assays above

Cc1cccc(C(=O)O)c1[N+](=O)[O-]
not listed: [5] | [17] | [18] | [20]
inactive: all other assays above

CCCCCCCCCCCCC1CO1 (configuration not stated)
not listed: [17] | [18]
inactive: all other assays above
